test system: not listed separately; experiment: RPMI8226 myeloma cell viability, profiling panel, resazurin fluorescence, basal, 24 h, PK04 Diversity Set (AID 1180); conditions: higher = more signal;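 further: RPMI8826 multiple myeloma cell line at 5000 cells per well; test concentration not given here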

| Structure (SMILES) | z-score |
| --- | --- |
| COCCOC(=O)N1C(=O)[C@@]2(c3cc(C#CCC(C(=O)OC)C(=O)OC)ccc31)[C@H](C(=O)Nc1nc3ccccc3s1)[C@H]1C(=O)O[C@H](c3ccccc3)[C@H](c3ccccc3)N1[C@@H]2c1ccc(O)cc1 | -0.577 |
| COc1cc(CO)cc(I)c1O[C@H]1C=C(C(=O)NCCO)C[C@@H](NC2CCCCCC2)[C@@H]1O | 0.215 |
| O=C(NC1CC1)[C@@H]1c2ccccc2C(=O)N(Cc2ccc(OC(F)(F)F)cc2)[C@H]1c1ccc(CO)cc1 | 0.718 |
| CCOC(=O)C1=CC[C@@H](c2ccc(OC)cc2)N(S(=O)(=O)c2ccc(C)cc2)[C@H]1CC | -0.793 |
| CC1CC/C=C\[C@H]2OC34C=CCN(C(C)(C)C)C(=O)[C@H]3N(CCCO)C(=O)[C@@H]4C2C(=O)O1 (stereo partly drawn) | 0.276 |
| C=C(C)[C@@H]1CC=C(C(O)C2C=CC3C(=O)N(c4ccccc4)C(=O)C3N2Nc2ccc([N+](=O)[O-])cc2)CC1 (stereo partly drawn) | -0.204 |
| C=CCOC(=O)[C@@H]1[C@H]2C(=O)O[C@H](c3ccccc3)[C@H](c3ccccc3)N2[C@H](c2ccc(OCCOC(=O)[C@H]3C[C@H]4C(=O)NCC(=O)N4[C@H]3c3cccc(OCCO)c3)cc2)[C@@]12C(=O)Nc1ccc(I)cc12 | -1.09 |
| COC(=O)[C@H](Cc1ccccc1)N1CC2=CCCC=C[C@@H]2[C@H]1[C@H](O)Cc1ccccc1 | 0.0722 |
| CC(=O)OCC1C2CC[C@H]3C(OCc4ccc(F)cc4C(F)(F)F)OC[C@]4(C)[C@H]3C2=C(CN4C(=O)OC(C)(C)C)[C@H](C)C1COC(C)=O (stereo partly drawn) | -1.18 |
| CC(=O)c1ccc(C(O)C2C=CC3C(=O)N(c4ccccc4)C(=O)C3N2Nc2ccc(C(C)C)cc2)cc1 (stereo not drawn) | -0.721 |
| CC(C)NC(=O)[C@@]1(C)c2ccccc2C(=O)N(Cc2ccccc2)[C@H]1c1ccc(CO)cc1 | 0.453 |
| CCCCC(O)C1C=CC2C(=O)N(c3ccccc3)C(=O)C2N1Nc1ccc([N+](=O)[O-])cc1 (stereo not drawn) | -0.354 |
| Cc1ccc(S[C@]2(C(=O)NC3CC3)CC(=O)N(C(C)C)[C@@H]2c2ccc(CO)cc2I)cc1 | -2.37 |
| COCCOC(=O)N1C(=O)[C@@]2(c3cc(C#CCC(C(=O)OC)C(=O)OC)ccc31)[C@H](C(=O)Nc1nc3ccccc3s1)[C@H]1C(=O)O[C@H](c3ccccc3)[C@H](c3ccccc3)N1[C@@H]2c1ccc(OCCO)cc1 | -0.177 |
| COC(=O)C1=CC(CCCO)=CC(c2cccs2)N(Cc2cc3c(cc2Br)OCO3)C=C1C(=O)OC (stereo not drawn) | 0.365 |
| CN1C(=O)C2C(C1=O)C1C=C(c3ccc(CO)cc3)C2C(C2CC2)N1C (stereo not drawn) | -0.772 |
| COCCCNC(=O)[C@@H]1c2ccccc2C(=O)N(Cc2ccc(OC(F)(F)F)cc2)[C@H]1c1ccc(CO)cc1 | 0.116 |
| COCCCNC(=O)[C@@]1(CCC(=O)OC(C)(C)C)COC(c2ccc(OCCCO)cc2)=N1 | 0.928 |
| O=C(O)[C@H](Cc1ccccc1)n1cc(C2(O)CCCCC2)nn1 | -0.88 |
| CN(C)CCCC[C@@H]1NC(=O)[C@@H]2C[C@H](C(=O)NCCCCCCNC(=O)CS)[C@H](c3ccc(O)cc3)N2C1=O | 0.0875 |
| COC(=O)[C@@]1(Cc2ccc(OC)cc2)[C@H]2c3cc(C(=O)N4CCCC4)n(CCn4cc([N+](=O)[O-])nc4C)c3C[C@H]2CN1C(=O)c1ccccc1 | -1.65 |
| [N-]=[N+]=NCc1ccccc1[C@@H]1OC(c2ccc(OCCCO)cc2)=N[C@]1(Cc1ccccc1N=[N+]=[N-])C(=O)O | -0.0845 |
| C=CCOC(=O)[C@H]1[C@@H]2C(=O)O[C@@H](c3ccccc3)[C@@H](c3ccccc3)N2[C@@H](c2ccc(OCCOC(=O)[C@H]3C[C@H]4C(=O)N[C@@H](CC(C)C)C(=O)N4[C@H]3c3ccc(O)cc3)cc2)[C@]12C(=O)Nc1ccccc12 | 0.862 |
| COc1ccc([Si](C)(C)[C@H]2[C@H](CC(=O)N3Cc4ccccc4C[C@H]3CO)O[C@@]3(C(=O)N(c4ccccc4)c4ccccc43)[C@@H]2C)cc1 | -2.1 |
| N#Cc1ccc(-c2cccc(=O)o2)cc1 | -0.389 |
| COCCOC(=O)N1C(=O)[C@@]2(c3ccccc31)[C@H](C(=O)N1CCN(c3ncccn3)CC1)[C@H]1C(=O)O[C@H](c3ccccc3)[C@H](c3ccccc3)N1[C@@H]2c1ccccc1OCCO | 1.69 |
| NC(=O)NCC#Cc1ccc2c(c1)[C@]1(C(=O)N2)[C@H](c2ccc(OCCO)cc2)N2[C@H](c3ccccc3)[C@H](c3ccccc3)OC(=O)[C@H]2[C@@H]1C(=O)O | 0.15 |
| COC(=O)[C@@]1(Cc2ccc(OC)cc2)[C@H]2c3cc(C(=O)N(C)C)[nH]c3C[C@H]2CN1C(=O)c1ccccc1 | -0.247 |

target: E3 ubiquitin-protein ligase XIAP (Homo sapiens) (UniProt P98170); experiment: XIAP binders, primary screen, biophysical, small-molecule microarray, fluorescence 635 nm (AID 1181); conditions: small-molecule microarray binding, higher = more signal;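 further: score merges 667 nm emission and signal to noise over triplicate slides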
Sequence (P98170 whole entry, looked up): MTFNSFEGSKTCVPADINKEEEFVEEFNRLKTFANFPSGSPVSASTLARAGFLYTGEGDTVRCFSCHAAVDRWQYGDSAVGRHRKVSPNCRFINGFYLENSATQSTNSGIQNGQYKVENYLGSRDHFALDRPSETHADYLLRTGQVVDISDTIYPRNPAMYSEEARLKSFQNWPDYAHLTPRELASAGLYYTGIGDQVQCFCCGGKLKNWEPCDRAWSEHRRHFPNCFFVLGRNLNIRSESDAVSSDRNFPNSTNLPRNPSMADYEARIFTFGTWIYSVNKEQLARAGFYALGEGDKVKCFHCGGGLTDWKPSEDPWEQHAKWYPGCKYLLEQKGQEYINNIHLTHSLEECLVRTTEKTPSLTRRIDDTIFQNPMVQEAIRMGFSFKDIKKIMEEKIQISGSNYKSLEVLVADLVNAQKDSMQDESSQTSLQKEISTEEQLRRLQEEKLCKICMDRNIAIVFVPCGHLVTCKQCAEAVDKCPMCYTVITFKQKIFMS

| Structure (SMILES) | composite z-score |
| --- | --- |
| COc1cc(OC)c(C(O)C2C=CC3C(=O)N(c4ccccc4)C(=O)C3N2Nc2ccc(C(C)C)cc2)cc1Br (stereo not drawn) | 0.0838 |
| CC(C)c1nc2cc(Br)ccc2c(=O)o1 | 0.0705 |
| CN1C(=O)[C@@H]2[C@@H](CC(COc3ccccc3)=C3[C@@H](CCc4ccccc4)OB(O)C[C@@H]32)C1=O | -0.02 |
| O=C(NCCN1CCOCC1)[C@@H]1c2ccccc2C(=O)N(Cc2ccc(OC(F)(F)F)cc2)[C@H]1c1ccc(CO)cc1 | 0.0151 |
| CN(C)c1ccc(C(O)C2C=CC3C(=O)N(Cc4ccccc4)C(=O)C3N2n2cnnc2)cc1 (stereo not drawn) | 0.0968 |
| CC(C)C(O)C1C=CC2C(=O)NC(=O)C2N1Nc1ccccn1 (stereo not drawn) | 0.106 |
| COc1ccc([Si](C)(C)[C@@H]2[C@@H](CC(=O)N3Cc4ccccc4C[C@H]3CO)O[C@]3(C(=O)N(Cc4ccc(N5CCOC5=O)cc4)c4ccccc43)[C@H]2C)cc1 | 0.0049 |
| COCCOC(=O)N1C(=O)[C@@]2(c3cc(C#CCC(C(=O)OC)C(=O)OC)ccc31)[C@H](C(=O)Nc1nc3ccccc3s1)[C@H]1C(=O)O[C@H](c3ccccc3)[C@H](c3ccccc3)N1[C@@H]2c1ccc(O)cc1 | 0.286 |
| COc1cc(CO)cc(I)c1O[C@H]1C=C(C(=O)NCCO)C[C@@H](NC2CCCCCC2)[C@@H]1O | -0.11 |
| O=C(NC1CC1)[C@@H]1c2ccccc2C(=O)N(Cc2ccc(OC(F)(F)F)cc2)[C@H]1c1ccc(CO)cc1 | -0.239 |
| CCOC(=O)C1=CC[C@@H](c2ccc(OC)cc2)N(S(=O)(=O)c2ccc(C)cc2)[C@H]1CC | -0.321 |
| CC1CC/C=C\[C@H]2OC34C=CCN(C(C)(C)C)C(=O)[C@H]3N(CCCO)C(=O)[C@@H]4C2C(=O)O1 (stereo partly drawn) | -0.02 |
| C=C(C)[C@@H]1CC=C(C(O)C2C=CC3C(=O)N(c4ccccc4)C(=O)C3N2Nc2ccc([N+](=O)[O-])cc2)CC1 (stereo partly drawn) | -0.0848 |
| C=CCOC(=O)[C@@H]1[C@H]2C(=O)O[C@H](c3ccccc3)[C@H](c3ccccc3)N2[C@H](c2ccc(OCCOC(=O)[C@H]3C[C@H]4C(=O)NCC(=O)N4[C@H]3c3cccc(OCCO)c3)cc2)[C@@]12C(=O)Nc1ccc(I)cc12 | -0.117 |
| COC(=O)[C@H](Cc1ccccc1)N1CC2=CCCC=C[C@@H]2[C@H]1[C@H](O)Cc1ccccc1 | 0.104 |
| CC(=O)OCC1C2CC[C@H]3C(OCc4ccc(F)cc4C(F)(F)F)OC[C@]4(C)[C@H]3C2=C(CN4C(=O)OC(C)(C)C)[C@H](C)C1COC(C)=O (stereo partly drawn) | 0.691 |
| CC(=O)c1ccc(C(O)C2C=CC3C(=O)N(c4ccccc4)C(=O)C3N2Nc2ccc(C(C)C)cc2)cc1 (stereo not drawn) | 0.102 |
| CC(C)NC(=O)[C@@]1(C)c2ccccc2C(=O)N(Cc2ccccc2)[C@H]1c1ccc(CO)cc1 | -0.287 |

| Structure (SMILES) | composite z-score |
| --- | --- |
| CCCCC(O)C1C=CC2C(=O)N(c3ccccc3)C(=O)C2N1Nc1ccc([N+](=O)[O-])cc1 (stereo not drawn) | -0.156 |
| Cc1ccc(S[C@]2(C(=O)NC3CC3)CC(=O)N(C(C)C)[C@@H]2c2ccc(CO)cc2I)cc1 | -0.02 |
| COCCOC(=O)N1C(=O)[C@@]2(c3cc(C#CCC(C(=O)OC)C(=O)OC)ccc31)[C@H](C(=O)Nc1nc3ccccc3s1)[C@H]1C(=O)O[C@H](c3ccccc3)[C@H](c3ccccc3)N1[C@@H]2c1ccc(OCCO)cc1 | 0.214 |
| COC(=O)C1=CC(CCCO)=CC(c2cccs2)N(Cc2cc3c(cc2Br)OCO3)C=C1C(=O)OC (stereo not drawn) | 0.344 |
| CN1C(=O)C2C(C1=O)C1C=C(c3ccc(CO)cc3)C2C(C2CC2)N1C (stereo not drawn) | -0.0611 |
| COCCCNC(=O)[C@@H]1c2ccccc2C(=O)N(Cc2ccc(OC(F)(F)F)cc2)[C@H]1c1ccc(CO)cc1 | -0.219 |
| COCCCNC(=O)[C@@]1(CCC(=O)OC(C)(C)C)COC(c2ccc(OCCCO)cc2)=N1 | -0.0272 |
| O=C(O)[C@H](Cc1ccccc1)n1cc(C2(O)CCCCC2)nn1 | -0.0668 |
| CN(C)CCCC[C@@H]1NC(=O)[C@@H]2C[C@H](C(=O)NCCCCCCNC(=O)CS)[C@H](c3ccc(O)cc3)N2C1=O | 0.0013 |
| COC(=O)[C@@]1(Cc2ccc(OC)cc2)[C@H]2c3cc(C(=O)N4CCCC4)n(CCn4cc([N+](=O)[O-])nc4C)c3C[C@H]2CN1C(=O)c1ccccc1 | 0.111 |
| [N-]=[N+]=NCc1ccccc1[C@@H]1OC(c2ccc(OCCCO)cc2)=N[C@]1(Cc1ccccc1N=[N+]=[N-])C(=O)O | 0.104 |
| C=CCOC(=O)[C@H]1[C@@H]2C(=O)O[C@@H](c3ccccc3)[C@@H](c3ccccc3)N2[C@@H](c2ccc(OCCOC(=O)[C@H]3C[C@H]4C(=O)N[C@@H](CC(C)C)C(=O)N4[C@H]3c3ccc(O)cc3)cc2)[C@]12C(=O)Nc1ccccc12 | -0.0078 |
| COc1ccc([Si](C)(C)[C@H]2[C@H](CC(=O)N3Cc4ccccc4C[C@H]3CO)O[C@@]3(C(=O)N(c4ccccc4)c4ccccc43)[C@@H]2C)cc1 | -0.209 |
| N#Cc1ccc(-c2cccc(=O)o2)cc1 | -0.0085 |
| COCCOC(=O)N1C(=O)[C@@]2(c3ccccc31)[C@H](C(=O)N1CCN(c3ncccn3)CC1)[C@H]1C(=O)O[C@H](c3ccccc3)[C@H](c3ccccc3)N1[C@@H]2c1ccccc1OCCO | -0.0095 |
| NC(=O)NCC#Cc1ccc2c(c1)[C@]1(C(=O)N2)[C@H](c2ccc(OCCO)cc2)N2[C@H](c3ccccc3)[C@H](c3ccccc3)OC(=O)[C@H]2[C@@H]1C(=O)O | -0.0013 |
| COC(=O)[C@@]1(Cc2ccc(OC)cc2)[C@H]2c3cc(C(=O)N(C)C)[nH]c3C[C@H]2CN1C(=O)c1ccccc1 | -0.147 |

— PubChem BioAssay
